# Screening data as filed in PubChem BioAssay.
# LMP1 NFkB inh – EBV LMP1-driven NF-kappaB luciferase reporter inhibitors, primary screen, cell-based, luminescence, single point. LMP1-induced NF-kappaB luciferase reporter cells. inhibition, % at 12.5 µM. 350,000 compounds, 0.69% hits. AID 504558, 2011; in the data active means inhibition above about 41%; inconclusive means no clear call, values can overlap the other calls;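 further: 0% = neutral control wells and 100% = reference inhibitor control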
# PAX8 reporter – inhibitors of PAX8-driven TPO luciferase reporter, primary screen, RMG-I cells, single concentration | SteadyGlo, 24 h | inhibition, % at 12.6 µM | 360,000 compounds, 1.2% hits | AID 652154, 2013;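 active means mean replicate inhibition at least 60% with every replicate also reaching 60%; inconclusive means only one of the two criteria is met; inactive means mean below 60% and not all replicates reaching 60%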;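 further: luciferase light reporting Pax8 driven TPO promoter activity; plate controls were median of neutral control wells for no effect and mitoxantrone controls for full effect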
# MITF TRPM1 inh – inhibitors of MITF-dependent TRPM1 promoter reporter, primary screen, cell-based, SK-MEL-5, single point, luciferase. AID 488899, 2010. 330,000 compounds, 0.83% hits. SK-MEL-5 TRPM1 promoter luciferase, 24 h. inhibition, % at 12.5 µM;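 active means mean inhibition across replicates of 60% or more, whatever share of single replicates reaches that level; inconclusive means some that reach 60%, reason not given; inactive means mean inhibition across replicates below 60%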
# Shn3 3UTR inh – reduction of Shn3 3'UTR firefly luciferase signal, primary screen, Schnurri-3 inhibitor project, cell-based, Clone20 osteoblasts, set 2; Clone20 osteoblast Shn3 3'UTR firefly luciferase, 24 h; inhibition, % at 12.5 µM; 360,000 compounds, 0.52% hits;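 active means mean inhibition of at least 75% with every replicate also reaching 75%; inconclusive means mean inhibition at least 75% but some replicate below; inactive means mean inhibition below 75%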;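 further: 0% = median of neutral control wells and 100% = pilot-screen positive control compound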
# aSyn UTR inh – MLPCN primary screen, SNCA 5' untranslated region. 300,000 compounds, 0.82% hits. alpha-synuclein 5'UTR reporter, inhibitor activity. AID 1813, 2009. inhibition, % (tested at 7.5 µM); in the data active means inhibition above about 60%; inconclusive means no clear call, values can overlap the other calls;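 further: H4 neuroglioblastoma cells stably carrying SNCA 5'UTR luciferase fusion; 0% = DMSO wells and 100% = positive control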
# An asterisk follows results filed as active; ? = inconclusive; . = no result given. A selection: hits, their analogues and other compounds. The true share with any hit is near 2.1%.
SMILES,LMP1 NFkB inh,PAX8 reporter,MITF TRPM1 inh,Shn3 3UTR inh,aSyn UTR inh
C/C(=N/NC(=O)C(O)(c1ccccc1)c1ccccc1)c1ccc([N+](=O)[O-])o1,2,22,65*,-8,-66
COc1ccc(-c2ccc3c(c2)[C@@H]2[C@@H](CCN2S(=O)(=O)c2ccc(OC)cc2)[C@@H](CO)N3C)cc1,.,85*,.,.,.
Clc1ccc(-c2ccnc(Oc3ccc4ccccc4c3)n2)cc1,57*,.,-4,-7,10
Brc1ccc2nc(-c3ccco3)c(Cc3ccccc3)n2c1,.,9,.,-26,.
COc1ccccc1N1CCN(c2nnc(-c3ccc(F)cc3)c3ccccc23)CC1,24,.,11,43,16
Fc1cccc(/C=N/Nc2nncc3ccccc23)c1,-9,-29,-15,4,-13
O=c1cc(-c2cccc(F)c2)[nH]c2ccccc12,1,57,37,-10,87*
CCOc1ccc(N(CC(=O)OC)S(=O)(=O)c2ccc(OC)c(OC)c2)cc1,2,.,-2,-19,7
Nc1nc2c(s1)CCc1ccccc1-2,-4,-4,-6,-36,-49
COc1ccc(OC)c(S(=O)(=O)N2CCC3(CC2)CC(=O)c2ccccc2O3)c1,6,-3,3,2,11
COc1ccccc1NC(=O)CNC(=O)Cn1c(C)cc2ccccc2c1=O,3,2,6,10,18
COCC(=O)N1CCC(Oc2ccc(C(=O)N3C[C@H]4CC[C@H]3C4)cc2)CC1,65*,6,-2,-4,7
Cc1noc(C)c1S(=O)(=O)Nc1ccc2c(c1)C(=O)N([C@H](C)CO)C[C@@H](C)[C@@H](CN(C)Cc1ccc(C(F)(F)F)cc1)OCCCC[C@H](C)O2,.,86*,.,.,.
CCOc1ccccc1Nc1ncnc2ccccc12,10,.,3,-3,-7
O=C(/C=C/c1ccccc1)/C=C/c1ccccc1,-59,3,79*,64,-112
Cc1ccc(C)c(N2CCN(c3ncccc3[N+](=O)[O-])CC2)c1,11,62*,-12,24,38
CCOCCCNC(=S)N1CCC(C(=O)c2ccc3c(c2)OCCO3)CC1,-1,-8,5,13,12
COC(=O)c1ccc(Oc2cc(C)nc(-n3nc(C)cc3C)n2)cc1,8,.,31,22,65*
C[C@@H]1CCCCO[C@H](CN(C)Cc2ccc(C(F)(F)F)cc2)[C@H](C)CN([C@H](C)CO)C(=O)c2cc(NS(=O)(=O)c3ccc(Cl)cc3)ccc2O1,.,99*,.,.,.
CCCN1C[C@H](C)[C@H](OC)CN(C)C(=O)c2ccc(NC(=O)CC(F)(F)F)cc2OC[C@@H]1C,.,-4,.,.,.
COC(=O)c1ccc(OC(=O)CS(=O)c2ccccc2[N+](=O)[O-])cc1 (configuration not stated),-10,24,19,-9,-11
O=C(/C=C/c1cccc([N+](=O)[O-])c1)N1CCN(c2ccccn2)CC1,-5,-1,14,-7,17
CCCCN(C)c1c(C)nc2ccc(C(=O)N(CC)CCN(C)C)cn12,.,82*,.,-3,.
CCCCCCCCCCCCCCCC[n+]1cccc(C(=O)N(CC)CC)c1,4,64*,18,76,26
COC(=O)CC1COc2ccccc2N1C(=O)c1cccc(C(F)(F)F)c1 (configuration not stated),4,19,17,13,1
SMILES,LMP1 NFkB inh,PAX8 reporter,MITF TRPM1 inh,Shn3 3UTR inh,aSyn UTR inh
CCOc1ccccc1CN1CCN(Cc2cccc3nonc23)CC1CCO (configuration not stated),7,14,12,15,8
CN(C)CCN1C(=O)c2cccc3cc([N+](=O)[O-])cc(c23)C1=O,58*,39,84*,97*,.
O=C(Nc1cccc(Br)c1)c1ccc2c(c1)SC1=NS(=O)(=O)CCN12,16,88*,1,41,.
O=C(Nc1ccccc1)/C(=C\c1ccc(F)cc1)NC(=O)c1ccco1,1,-4,3,12,7
COc1ccc(NC(=O)N2CCCCN3[C@@H](CO)[C@@H](c4ccc(C#Cc5ccccc5)cc4)[C@@H]3C2)cc1,.,111*,.,.,.
C[C@@H]1CCCCO[C@@H](CN(C)Cc2ccc(C(F)(F)F)cc2)[C@H](C)CN([C@@H](C)CO)C(=O)c2cc(NS(=O)(=O)c3ccc(Cl)cc3)ccc2O1,.,103*,.,.,.
C[C@@H]1CN([C@H](C)CO)C(=O)c2cccc(NC(=O)c3ccncc3)c2O[C@@H]1CN(C)C(=O)Nc1ccc(F)cc1,.,-8,.,.,.
O=[N+]([O-])c1ccc(C[n+]2cccc3c4ccccc4ccc32)cc1,-3,52,24,15,17
S=C1NCCc2ccc(Cl)cc2C1c1ccccc1Cl (configuration not stated),-11,.,-12,-2,15
COc1ccc(CCC(=O)NNC(=O)c2ccccn2)cc1OC,8,-9,-8,55,.
C[C@H](CO)N1C[C@H](C)[C@H](CN(C)C(=O)Nc2cccc3ccccc23)Oc2ccc(NS(=O)(=O)c3ccccc3)cc2CC1=O,.,3,.,.,.
CSc1ccc(NC(=O)NCCN2CCc3ccccc3C2)cc1,-14,.,-12,13,-35
CCCSc1nnc(CSc2nc3ccccc3s2)n1-c1ccccc1,8,.,14,87*,14
COC(=O)c1cccc(NC(=O)c2onc3c2CCCC3)c1,-1,-118,-20,-26,79*
C[C@@H]1CN([C@H](C)CO)C(=O)c2cc(NS(=O)(=O)c3ccc(Cl)cc3)ccc2O[C@@H](C)CCCCO[C@@H]1CN(C)Cc1ccc(Cl)c(Cl)c1,.,98*,.,.,.
CCOc1ncccc1C(=O)OCC(=O)N1CCN(S(=O)(=O)c2ccccc2)CC1,1,-18,-3,16,0
CNC(=S)Nc1ccc2nc(C)c(C)nc2c1,50*,-11,-8,-10,-9
CN1CCN(C(=O)C23CC4CC(CC(C4)C2)C3)CC1,.,.,.,.,-15
CC1CCC2(CC1)NC(=O)N(CC(=O)c1ccc(CNC(=O)C(C)(C)C)s1)C2=O (configuration not stated),-4,0,2,-4,.
